Tau FP inhib: qHTS for Inhibitors of Tau Fibril Formation, Fluorescence Polarization | Microtubule-associated protein tau (Homo sapiens), P10636 | K18 P301L tau heparin fibrillization, Alexa594 FP, 6 h | Potency, µM (series often up to 57.7 µM), inactives show at the highest dose activity, negative = inhibition, most hits filed as inhibitors | hit rate 0.39% among 280,000; further: nearly all actives have a fitted effect of over 55% in size
Target sequence (P10636 561-689 P618L limits assumed): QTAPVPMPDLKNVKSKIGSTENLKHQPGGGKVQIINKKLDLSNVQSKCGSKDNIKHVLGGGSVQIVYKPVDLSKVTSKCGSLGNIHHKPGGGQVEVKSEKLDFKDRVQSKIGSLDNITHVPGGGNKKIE
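FP of Alexa 594-tau after heparin (20 uM) induction. Substrate: human K18 P301L, 15 uM unlabeled, 0.24 uM labeled. Buffer 100 mM sodium acetate pH 7. 6 hr, 37 C.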
JMJD2E inh: qHTS Assay for Inhibitors of Human Jumonji Domain Containing 2E (JMJD2E). Lysine-specific demethylase 4E (Homo sapiens), B2RXH2. JMJD2E catalytic domain, FDH-coupled NADH fluorescence (FDH is formaldehyde dehydrogenase). Potency, µM (doses to about 57.1 µM), without a hit: at the top dose activity change, negative = inhibition, hits mostly inhibitors. hit rate 1.6% among 230,000. AID 2147, 2009; active means well fitted inhibition curve with a large enough effect, not every such curve was filed as active; inconclusive means small, poorly fitted or top-dose-only effect, or another doubt; inactive means no such curve, though single readings can be large or run the other way;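 further: 0% = wells with enzyme and -100% = buffer wells without enzyme; nearly all actives have a fitted effect of over 50% in size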
Target sequence (B2RXH2 1-337 limits assumed): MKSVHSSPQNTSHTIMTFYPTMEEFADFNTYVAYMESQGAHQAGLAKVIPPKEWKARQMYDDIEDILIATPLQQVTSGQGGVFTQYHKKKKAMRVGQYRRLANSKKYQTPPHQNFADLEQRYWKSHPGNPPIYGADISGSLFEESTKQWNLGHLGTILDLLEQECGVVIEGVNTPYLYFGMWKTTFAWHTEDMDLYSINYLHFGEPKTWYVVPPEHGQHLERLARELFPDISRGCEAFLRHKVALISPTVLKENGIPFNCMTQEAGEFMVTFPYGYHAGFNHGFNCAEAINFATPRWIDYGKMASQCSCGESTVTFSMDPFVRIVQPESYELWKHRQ
GoLoco inh red: qHTS Assay for Inhibitors of RGS12 GoLoco Motif Activity (Red Fluorophore); Guanine nucleotide-binding protein G(i) subunit alpha-1 (Homo sapiens), P63096; Gai1:RGS12 GoLoco peptide FP, rhodamine, 10 min; Potency, µM (top dose mostly 61.6 µM), without a hit: at the top dose activity, negative = inhibition, most hits filed as inhibitors; hit rate 0.44% among 230,000; AID 880, 2007; active means well fitted inhibition curve with a large enough effect, not every such curve was filed as active; inactive means no such curve, though single readings can be large or run the other way; further: nearly all actives have a fitted effect of over 30% in size
Tau fluor counter: Counterscreen qHTS for Inhibitors of Tau Fibril Formation, Fluorescence Polarization | tau K18 P301L Alexa594 fluorescence, heparin fibrillization | Potency, µM (titrated, usually from 57.7 µM), without a hit: top-dose activity change, negative = decrease | hit rate 0.93% among 280,000; further: nearly all actives have a fitted effect of over 55% in size
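Human K18 P301L tau (15 uM unlabeled plus 0.24 uM Alexa 594-labeled, final) in 100 mM sodium acetate pH 7 was mixed with compound and 20 uM heparin and incubated 6 hr at 37 C.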
Tau ThT inhib: qHTS for Inhibitors of Tau Fibril Formation, Thioflavin T Binding. Microtubule-associated protein tau (Homo sapiens), P10636. recombinant tau K18 P301L, heparin-induced fibrillization, ThT fluorescence. Potency, µM (titrated, usually from 57.4 µM), for inactives: at the highest dose activity, negative = inhibition, most hits filed as inhibitors. hit rate 2.1% among 270,000; further: nearly all actives have a fitted effect of over 55% in size
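Fibril formation assay: tau K18 P301L at 15 uM with trace Alexa 594 label, heparin inducer 20 uM, pH 7 sodium acetate buffer, 37 C for 6 hr; endpoint ThT signal.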
An asterisk follows results filed as active; ? = inconclusive; . = no result given; ! = not active in a repeat; [ ] = dose if it differs, or a comment. Only some compounds are listed: those with a hit (about 3.4% of all), similar ones and a draw of the others. Unless noted, the call rests on the fitted dose curve; in most records, active means well fitted curve in the direction sought with a large enough effect; inconclusive means small, poorly fitted or top-dose-only effect, or another doubt; inactive means no such curve, though single readings can be large; an effect the other way counts as inactive or inconclusive. Unless noted, on the % scale 0 is the no-effect control and ±100 the full control effect; potency means the concentration at half of the fitted maximal effect.

SMILES	Tau FP inhib	JMJD2E inh	GoLoco inh red	Tau fluor counter	Tau ThT inhib
Cc1ccc2nc(/C(C#N)=C\c3ccc(Oc4ccc(C(F)(F)F)cc4[N+](=O)[O-])cc3)[nH]c2c1	-4.5%	-9.9%	26.3%	?	?
O=c1cc2oc3cc(O)c(O)cc3c(-c3ccccc3O)c-2cc1O	12.6µM*	14.1µM*	7.94µM*	?	2.51µM*
CC(/C=C/c1ccco1)=N/NC(=O)CNc1ccccc1C	-1.3%	-4.1%	18.5%	-18.6%	?
CCn1c(=O)cc(OCC(=O)N2CCN(c3ccc(C)cc3)C(C)C2)c2ccccc21 (stereo not drawn)	-5.2%	.	.	-7.4%	-15.5%
CCc1noc(-c2ccc(N3CCC(C)CC3)c([N+](=O)[O-])c2)n1	-7.9%	.	.	-23.9%	0.5%
CCOC(=O)c1cc(C)n(CC2CCC(C(=O)Nc3cccc(C)c3)CC2)c1C (stereo not drawn)	3.1%	.	.	-7.8%	-4.9%
C=CCN1C(=O)/C(=C/c2ccc(O)c(OC)c2)S/C1=N/c1nccs1	0.4%	-8.5%	158.7%	28.2µM*[quencher]	?
COc1ccc(Br)cc1C1CC(=O)N2CN(Cc3ccccc3)CSC2=C1C#N (stereo not drawn)	?	-19.5%	-1.9%	-20.5%	28.2µM*
O=C(COc1ccccc1)Nc1ccc2nc(SCCOc3ccccc3)sc2c1	-18.2%	.	.	-28.2%	?
CCOC(=O)c1ccc(NC(=O)CCc2c(C)nc3c(c(C)nn3-c3ccccc3)c2C)cc1	?	.	.	?	-8.1%
Cc1ccc(S(=O)(=O)c2cn(C)c3cc(N4CCCCCC4)c(F)cc3c2=O)cc1	7.3%	.	.	0.6%	5.0%
C/C=C/c1ccc(OCC(=O)O)c(OC)c1	-3.1%	-7.6%	3.5%	-2.2%	-7.8%
COc1ccccc1N1CCN(CC(O)COc2c(OC)cccc2OC)CC1 (stereo not drawn)	?	-8.4%	.	?	20µM*
N=C1S/C(=C\c2ccc(-c3ccccc3C(=O)O)o2)C(=O)N1c1ccc2c(c1)OCO2	-10.4%	5.62µM*	-7.5%	-26.0%	3.55µM*
Cn1cccc1/C=C1\SC(=Nc2ccccc2)NC1=O	0.7%	0.2%	4.9%	?	12.6µM*
O=C1C(Nc2ccc(O)cc2)=C/C(=N/S(=O)(=O)c2cccs2)c2ccccc21	?	24.8%	-2.1%	12.6µM*[quencher]	12.6µM*
O=C(CCl)Nc1ccc(N=Nc2ccccc2)cc1	-14.9%	?	-33.7%	?	5.01µM*
N#CC(=C(/N)Sc1ccccc1N)/C(C#N)=C(\N)Sc1ccccc1N	.	.	8.6%	17.8µM*[quencher]	14.1µM*
COc1cc2c(C(=O)N(C)c3cc(Cl)ccc3OC)cn(CC(C)C)c(=O)c2cc1OC	-6.2%	.	.	-12.5%	-9.6%
Cc1ccc(C)c2[nH]c(=O)c(C(c3nnnn3Cc3ccco3)N3CCc4ccccc4C3)cc12 (stereo not drawn)	?	?	12.0%	-18.2%	31.6µM*
NCC(O)c1ccc(O)c(O)c1 (stereo not drawn)	?	12.6µM*	8.6%	-13.9%	?
O=[N+]([O-])c1cc(-c2ncccn2)c([N+](=O)[O-])s1	14.2%	-0.1%	-10.4%	?	11.2µM*
CC1(C)CC(=O)c2c(oc3cc(O)c(O)cc23)C1	?	12.6µM*	-19.8%	?	28.2µM*
Cc1cc(N)n2ncc(-c3ccc(Cl)cc3)c2n1	?	?	8.4%	14.1µM*[quencher]	?
O=C(N/N=C/c1ccccn1)c1cccc(S(=O)(=O)N2CCCC2)c1	-2.7%	?	7.4%	7.7%	-0.9%
SMILES	Tau FP inhib	JMJD2E inh	GoLoco inh red	Tau fluor counter	Tau ThT inhib
O=C(CSc1nc2c([nH]c3ccccc32)c(=O)n1-c1cccc(Cl)c1)c1ccccc1	9.7%	.	.	6.6%	11.4%
COC(=O)c1c(-c2cccs2)csc1NC(=O)c1ccc(C)cc1	?	.	.	-24.7%	31.6µM*
Cc1cc2c(n1-c1ccc(C(=O)NCCc3ccccc3)cc1)CCC(C)C2 (stereo not drawn)	?	.	.	-19.2%	?
N#CC(=C=[N-])C1=C(C#N)C(c2ccccc2F)C([n+]2ccccc2)C(O)(C2CC2)N1 (stereo not drawn)	-1.1%	?	40.4%	-25.2%	?
Cc1ccc(-n2nnnc2-c2ccccc2)cc1	4.0%	4.0%	8.8%	-6.1%	-3.2%
Cc1[nH]n(-c2ccccc2)c(=O)c1C(c1cccc([N+](=O)[O-])c1)c1c(C)[nH]n(-c2ccccc2)c1=O	?	?	-2.3%	?	?
CCOC(=O)CSc1nc2sc3c(c2c(=O)n1Cc1ccccc1)CC(C)CC3 (stereo not drawn)	-6.8%	.	.	-18.8%	-17.1%
COC(=O)C1=C(C(=O)OC)SC2(S1)C(C(=O)OC)=C(C(=O)OC)SC1=C2c2cc(C)ccc2NC1(C)C	?	-9.2%	-5.3%	?	12.6µM*
O=C1C(c2cccc(Br)c2)N(CCc2ccccc2)C(=O)CN1C1CCCCC1 (stereo not drawn)	6.1%	.	.	-2.4%	-2.0%
Cn1cccc1/C=C1\SC(=Nc2ccc(O)cc2)NC1=O	1.1%	1.3%	54.6%	?	4.47µM*
O=c1c(OC2OC(CO)C(O)C(O)C2O)c(-c2ccc(O)c(O)c2)oc2cc(O)cc(O)c12 (stereo not drawn)	4.4%	8.91µM*	8.4%	-9.4%	-18.1%
O=C(OCn1ncc(Br)c(Br)c1=O)c1c(F)cccc1F	?	-16.3%	-7.0%	-17.8%	7.08µM*
C/C(=N\NC(=O)C(N)=O)c1ccc(Br)cc1	-2.6%	8.2%	3.3%	-1.4%	?
CCOc1cc(CNc2ccc(N3CCCCC3)cc2)cc(Br)c1OCC(=O)NC(C)(C)C	-13.2%	3.16µM*	-1.6%	-24.8%	?
CCCN1C(=O)/C(=C/c2ccc(N3CCCC3)c(C)c2)NC1=S	?	-13.1%	177.2%	8.91µM*[quencher]	?
CSc1cccc(NC(=O)C2CCN(S(=O)(=O)c3ccc4c(c3)CCCN4C(=O)C3CCC3)CC2)c1	1.6%	.	.	-15.1%	13.2%
Cc1ccc(/C=C2/C(=O)c3ccc(C(=O)O)cc3C2=O)o1	?	-22.8%	243.7%	-20.1%	5.62µM*
CC(=O)c1cccc(NC(=O)Cc2ccc(NC(=O)N3CCCCc4ccccc43)cc2)c1	1.1%	.	.	-9.9%	-4.4%
CN1C2CCC1CC(OC(=O)C(O)c1ccccc1)C2 (stereo not drawn)	-3.4%	-0.5%	28.2µM*!	-8.5%	-4.3%
Cc1sc2nc3c(SC(C)C(=O)O)cc(C(=O)c4ccccc4O)cn3c(=O)c2c1C (stereo not drawn)	-11.9%	3.6%	31.9%	-7.0%	14.1µM*
CC(=O)N(C1=C(N2CCOCC2)C(=O)c2ccccc2C1=O)c1ccc(C(=O)O)cc1	?	10µM*	0.8%	17.8µM*[quencher]	14.1µM*
COc1cccc(/C=C/c2nc(C#N)c(NCCc3ccccc3)o2)c1	-10.0%	.	.	-20.2%	2.5%

Compound activity: PubChem, National Center for Advancing Translational Sciences (NCATS)
